Laboratory results from paper PMC7819943, “Rice protein-binding microarrays: a tool to detect cis-acting elements near promoter regions in rice”.
In all, about 68,000 sequences were measured (“fluorescence intensity (a.u.)”: median about 9,100, highest 2% from about 16,000 on). Only a selection was taken, and the highest values are over-represented in it overall.

What follows are sequences tested against OsWRKY34 (Oryza sativa, UniProt Q0JBA9 1-250) (assay: protein-binding microarray (RPBM); PBS, 2% BSA, 51.3 ng/ul salmon testes DNA, 50 uM zinc acetate, 200 nM TF, 25 C, 1 h; high values mean tight binding). Conditions: protein: recombinant; tags: N-terminal polyhistidine and DsRed monomer fusion (pET32a); label: CyDye5-dUTP incorporated in the synthesized complementary strand; 3' TTTTT single-stranded linker to array surface; dsDNA, one strand shown.
Procedure, shortened: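 Binding signal is defined as the fluorescence intensity of each feature in arbitrary units, read on an Axon 4000B scanner. Transcription factors with N-terminal polyhistidine and DsRed fusions came from E. coli BL21-CodonPlus and were purified on Ni–NTA. They were incubated at 200 nM for 1 h at 25 °C on a custom Agilent array that had been made double-stranded with Cy5-dUTP, with 50 µM zinc acetate present, and the array was washed.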

Chain of OsWRKY34 (Q0JBA9 entry or part of it): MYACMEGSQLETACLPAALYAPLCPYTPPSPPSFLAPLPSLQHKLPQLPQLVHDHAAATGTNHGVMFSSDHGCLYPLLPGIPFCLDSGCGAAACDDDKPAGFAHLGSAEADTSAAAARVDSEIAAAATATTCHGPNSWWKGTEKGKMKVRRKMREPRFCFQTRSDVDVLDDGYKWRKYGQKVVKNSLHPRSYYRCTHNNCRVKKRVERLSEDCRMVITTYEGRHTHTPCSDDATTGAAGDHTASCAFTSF

First: ATATATATATATATATATATATAGAGAGAGAGAGAGAGACCGGAGTCACCTAGTGCAG
Second: TAGCTTTGGAGGAGGAGGAGGAGGAGGGGCGCGAGCCATGCGGAGTCACCTAGTGCAG
The binding signal of the first is lower: 8980 fluorescence intensity (a.u.) for the first, 10800 fluorescence intensity (a.u.) for the second.

Compared with “GGCGGCGGCGGAGGAGGAGGAGGGGAGGGGAGCACGAGCGCGGAGTCACCTAGTGCAG”, “ATATATATATATATATATATATATATATATATGCGCAGAGCGGAGTCACCTAGTGCAG” is lower in binding signal: 17400 fluorescence intensity (a.u.) for the first, 9140 fluorescence intensity (a.u.) for the second.

First: CGATCGGAGGAGGAGGCGGCGGGGAGGGAGGAGGAGGATGCGGAGTCACCTAGTGCAG
Second: GGCGGCGGAGGAGGAGGAGGCGCGAGGGGAGGCGAGCATGCGGAGTCACCTAGTGCAG
The binding signal of the first is higher: 10800 fluorescence intensity (a.u.) for the first, 8150 fluorescence intensity (a.u.) for the second.

First: GGGCGAGGAGCAGCGGCGGGCGGGCGGATGAGGGGCGGCGCGGAGTCACCTAGTGCAG
Second: GCGGGATCGCGCGGGCGGCGGCGGCGGCGGGGAGGGGATGCGGAGTCACCTAGTGCAG
The binding signal of the first is lower: 11400 fluorescence intensity (a.u.) for the first, 16900 fluorescence intensity (a.u.) for the second.

First: CGATCGGGCCGCGGCGCGAGGGAGGGGATCGGTGCGCGCGCGGAGTCACCTAGTGCAG
Second: GGAGGAGAGCTTGGTGGTGCGCTGATCGGCGGATGCGGGGCGGAGTCACCTAGTGCAG
The binding signal of the first is lower: 8060 fluorescence intensity (a.u.) for the first, 8490 fluorescence intensity (a.u.) for the second.

Going from “ATATATATATATATATATATATATATATAGAGCGCGCACTCGGAGTCACCTAGTGCAG” to “TTGAGAGCTGGAGGCGCAGGCTGGGATCGGCGGAGCCATGCGGAGTCACCTAGTGCAG”, the binding signal rises from 21200 fluorescence intensity (a.u.) to 63200 fluorescence intensity (a.u.).

Going from “CGCTCTCTTGTTGACCACCTCGCGTTGCACTGGGCCAGCCCGGAGTCACCTAGTGCAG” to “GCTGCTGGTGGTGGTAGTAGGACTTGGGGCTCGTGTTGTGCGGAGTCACCTAGTGCAG”, the binding signal rises from 9490 fluorescence intensity (a.u.) to 9720 fluorescence intensity (a.u.).

First: TCGTAGGGTGCGGGGTGGCTGCCTGTCTCCTTCGCCTCGCCGGAGTCACCTAGTGCAG
Second: ATCACCAGTTGCCATTCTGTCACCTCAACTTAGAACATACCGGAGTCACCTAGTGCAG
The binding signal of the first is higher: 9680 fluorescence intensity (a.u.) for the first, 8290 fluorescence intensity (a.u.) for the second.

Going from “CAAACGTACTCCTACTCTCCAAGCAGCCTATATAAACCACCGGAGTCACCTAGTGCAG” to “TTTCACCTAGTCCTAGCCTAATTCGTCTATCTTTATCAATCGGAGTCACCTAGTGCAG”, the binding signal rises from 8590 fluorescence intensity (a.u.) to 9710 fluorescence intensity (a.u.).

Going from “CGCTGCTTTTGCTGCTGCTGTTGATGATGCATCCCATTCCCGGAGTCACCTAGTGCAG” to “CGCGCGCGCGCGCGTACGTGGGAACAGAGAGCGGCGCCGACGGAGTCACCTAGTGCAG”, the binding signal rises from 9140 fluorescence intensity (a.u.) to 27900 fluorescence intensity (a.u.).

First: GTAGCAATGGGCGGCGGGGAGCGGGGCTGAGCGGCAGCCGCGGAGTCACCTAGTGCAG
Second: GGCGTGGGGAGGCGGAGGGAGGGAGGGGAGCGGCTGCGCACGGAGTCACCTAGTGCAG
The binding signal of the first is lower: 8150 fluorescence intensity (a.u.) for the first, 17700 fluorescence intensity (a.u.) for the second.

Going from “TGCGGGGCGCAAGGCGCGCGGTAGGGGAGGGGTTAGCGCTCGGAGTCACCTAGTGCAG” to “GGGAGCGGGTGGGAGTGGCCGGCGCGGAGGACGACGGCGGCGGAGTCACCTAGTGCAG”, the binding signal rises from 8190 fluorescence intensity (a.u.) to 8280 fluorescence intensity (a.u.).

Going from “CGGAGGCATGGGGAGGCTGCTGCGGCGCCAATTGTGGCCACGGAGTCACCTAGTGCAG” to “AGCTGAGGGGCGGCGGCGGCTGGCAAGGGGCGGCGGCGGCCGGAGTCACCTAGTGCAG”, the binding signal rises from 8860 fluorescence intensity (a.u.) to 10900 fluorescence intensity (a.u.).

Going from “GGCGGCGGCGGCGGGGCGGCGTGGCGCCGAGGGAGGGGAACGGAGTCACCTAGTGCAG” to “GGTTCTTCTGAGCGGGGCCGGGGCGGGGCGGCAGCTGGGGCGGAGTCACCTAGTGCAG”, the binding signal rises from 12500 fluorescence intensity (a.u.) to 30000 fluorescence intensity (a.u.).

Compared with “TATTTTAGTGCAAGGGGCGGGCGGGCGCGGTAGAAGTCAACGGAGTCACCTAGTGCAG”, “GCTGGGAGGGAGGAGCGGGAGGCGGCGCGGCGCGTGGAGGCGGAGTCACCTAGTGCAG” is lower in binding signal: 18200 fluorescence intensity (a.u.) for the first, 8580 fluorescence intensity (a.u.) for the second.

Going from “GGCCGGTAGGGGTAGAACGGTCATTTCGTGCGCGGGGAGGCGGAGTCACCTAGTGCAG” to “AATACGGTTTGGAAGGGATCTTTTTTGGTTGGTTGCACTGCGGAGTCACCTAGTGCAG”, the binding signal falls from 9810 fluorescence intensity (a.u.) to 9650 fluorescence intensity (a.u.).

First: ATAGTTGTTTTGCCTACCCCACCCATGCCGAAGATGGACACGGAGTCACCTAGTGCAG
Second: ATCTTTTCTCTTCTCGACTTCTCGTATGCCGCGTCCCGTCCGGAGTCACCTAGTGCAG
The binding signal of the first is lower: 8790 fluorescence intensity (a.u.) for the first, 11100 fluorescence intensity (a.u.) for the second.

Compared with “CTTGTGGCTTGTGCAATTCTGTTTCATCGAGTTTGTTAACCGGAGTCACCTAGTGCAG”, “TTCAAATCTCATCCGAATTTTTTGTTTTTTATTTTTTTTTCGGAGTCACCTAGTGCAG” is lower in binding signal: 8830 fluorescence intensity (a.u.) for the first, 8280 fluorescence intensity (a.u.) for the second.

First: TAGTTCATCCTTGACATCAAGTGGGTTGCTAGTCTCATTCCGGAGTCACCTAGTGCAG
Second: TAGGCTGTATTCTTATCCACTCATGCAGTGCTCTGATAGGCGGAGTCACCTAGTGCAG
The binding signal of the first is lower: 9450 fluorescence intensity (a.u.) for the first, 11000 fluorescence intensity (a.u.) for the second.

Going from “TGGTTTGCATCTCTTCTTGCTCTTTGGAGGATTTACTACTCGGAGTCACCTAGTGCAG” to “GCGGCCGGTCCGAGCGAGCGGAGAGGGAGGAGGCGGGGAGCGGAGTCACCTAGTGCAG”, the binding signal falls from 9510 fluorescence intensity (a.u.) to 8360 fluorescence intensity (a.u.).

First: GAGGCCGGGGTCGGGGCGAGCGAGGCGAGAGGGGAGGAGGCGGAGTCACCTAGTGCAG
Second: CGGCGGCGGAGGAGGAGGAGGAGGAGGGCGCGGGGCGGCGCGGAGTCACCTAGTGCAG
The binding signal of the first is lower: 8910 fluorescence intensity (a.u.) for the first, 21700 fluorescence intensity (a.u.) for the second.
